Results from PubChem BioAssay AID1259313 (Sanford-Burnham Center for Chemical Genomics, 2017).
About 8,500 (2.5%) of roughly 340,000 compounds were called active. The sample holds actives, similar compounds and a random draw of the others, so the mix is not that of the screen. Values without a mark were called inactive.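 Rule for the calls: active = melting temperature shift of at least 10% of the positive control shift, at one fixed dose; inactive = the rest.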

The molecules below were run on Glutamate receptor ionotropic, NMDA 3A (GRIN3A) ligand-binding domain (assay: binders of NR3A ligand-binding domain, primary screen, biophysical, differential scanning fluorimetry, uHTS (AID 1259313)). Conditions: NR3A LBD differential scanning fluorimetry, at 25 µM, stronger effect = higher value, 0% = protein alone, 100% = glycine-bound protein.

Structure (SMILES) | Tm shift relative to glycine control
O=c1[nH]c2c(c(=O)n1-c1ccccc1)CCO2 | 1.26%
CCOc1[nH]n(-c2ccc(Cl)cc2)c(=O)c1C=Nc1ccc(O)cc1 | 5.05%
C[C@@H]1C(c2ccc(F)cc2)=NN(c2ccc(Br)cc2)[C@H]1C(=O)N1CCOC1=O | 7.36%
Cc1c(S(=O)(=O)NCc2ccccc2)c(=O)n(C)c(=O)n1C | -0.41%
C#CCOCCOCCOCCNc1nc(N2CCN(C(=O)[C@H](CCCCN)n3cc(CCC(=O)O)nn3)CC2)nc(N2CCN(C(=O)[C@H](CCCCN)n3cc(CC(C)O)nn3)CC2)n1 (some centres not stated) | 1.78%
Cc1cccc(NC(=O)NC(=S)NC(=O)c2ccccc2)c1 | 20.6% (active)
O=C(N/N=C/c1ccsc1)c1cc(O)cc(O)c1 | -11.7%
CNC(=O)c1[nH]cnc1C(=O)N[C@@H](CC(C)C)C(=O)OCc1ccccc1 | -3.33%
Cc1ccc(CNC(=O)CSc2nnc3c(n2)[nH]c2ccc(F)cc23)cc1 | 2.6%
COCCn1c(=NC(=O)c2ccccc2[N+](=O)[O-])sc2cc(S(C)(=O)=O)ccc21 | 3.81%
CCCCOC(=O)Nc1sc2nc(C)cc(C)c2c1-n1cccc1 | 11% (active)
O=C(Nc1ccc(N2CCOCC2)cc1)c1ccc(-c2ccccc2[N+](=O)[O-])o1 | -2.01%
NS(=O)(=O)c1ccc(NC(=S)Nc2ccc(Br)c(Cl)c2)cc1 | 26.7% (active)
Cc1ccc(S(=O)(=O)N(C)c2ccc(OCC(=O)OCc3ccc(C#N)cc3)cc2)cc1 | 12.6% (active)
CCc1cc(=O)oc2cc(C)cc(OC(C)C(=O)O)c12 (configuration not stated) | -0.34%
COc1ccc(NC(=O)COC(=O)c2ccc(NS(=O)(=O)/C=C/c3ccccc3)cc2)cc1 | 20.6% (active)
O=C(CN1CCN(S(=O)(=O)c2ccc3ccccc3c2)CC1)NC(=O)NC1CCCCC1 | -9.92%
Oc1[nH]c2ccccc2c1N=Nc1c(F)c(F)c(F)c(F)c1F | 9.33%
Cc1nc([N+](=O)[O-])c(NCCCO)n1Cc1ccccc1 | -1.5%
Cc1cccc(NC(=O)C(C)N2C(=O)C3C4CC(C(Br)C4Br)C3C2=O)c1 (configuration not stated) | 13.7% (active)
COc1ccc(Br)cc1/C=N/NC(=O)c1cccc(S(=O)(=O)N2CCOCC2)c1 | -9.01%
Cc1ccc(CNC(=O)CCS(=O)(=O)c2ccc3c(c2)CC(C)N3C(=O)C2CC2)o1 (configuration not stated) | -0.09%
CC(C)c1nnc(NC(=O)C2CC(=O)N(CCc3ccc(F)cc3)C2)s1 (configuration not stated) | -0.27%
COc1ccc(CCNC(=O)CCCCCNC(=O)N2CCn3c2nc2ccccc23)cc1OC | -1.29%

Structure (SMILES) | Tm shift relative to glycine control
Nc1nnc(SCC(=O)Nc2ccc3nc(SCC(=O)Nc4ccccc4)sc3c2)s1 | 29.3% (active)
CC12CCC(C(=O)N3CCN(c4ncccn4)CC3)(c3nc4ccccc4nc31)C2(C)C (configuration not stated) | -1.28%
O=C(Nc1ccc(Cl)c(Cl)c1)N1CC=C(c2ccccc2)CC1 | 12.9% (active)
CCN([C@H](CO)C(C)C)S(=O)(=O)c1ccccc1Br | -1.23%
C[C@H](O)[C@@H]1C(=O)N2CCc3ccc(N4CCOCC4)cc3[C@@H]2C[C@@H]1N(C)C(=O)C(C)(C)C | -1.15%
CC(=O)NCCC(=O)Nc1cc(S(=O)(=O)N2CCCCC2)ccc1Oc1cccc(C)c1 | 1.88%
O=C(Cc1ccc(S(=O)(=O)N2CCCC2)s1)NC1CCCCCC1 | -3.8%
COC(=O)c1ccccc1SC1CC(=O)N(c2cccc(C)c2)C1=O (configuration not stated) | -2.37%
O=C(O)C(CCc1ccccn1)c1ccccc1 (configuration not stated) | 0.46%
CCOC(=O)C1CCN(CC(=O)Nc2ccc(OC)c(S(=O)(=O)N3CCCCC3)c2)CC1 | 0.25%
Cc1ccc(C(=O)N2CCN(S(=O)(=O)N3CCOCC3)CC2)cc1 | -1.26%
Cc1cccc2nc(CNc3ccc(F)cc3)cn12 | -1.65%
Cc1cc(CN(C)C(=O)c2cc(COc3ccc(C)c(C)c3)on2)n[nH]1 | -0.56%
Cc1cccc(NC(=O)Nc2ccc3c(c2)OCO3)n1 | -1.41%
COc1ccc(CCNC(=O)C(=O)NCc2ccccc2C)cc1OC | -1.17%
Cc1ccc(C)c(S(=O)(=O)N2CCN(CC(=O)Nc3ccc([N+](=O)[O-])cc3)CC2)c1 | -7.08%
O=C1c2ccccc2C(O)N1Cc1ccccc1Cl (configuration not stated) | 12.8% (active)
O=C(CSc1ccccn1)Nc1nc2c(ccc3ccccc32)s1 | -2.83%
COc1ccc2[nH]c(C(=O)Nc3ccccc3Cl)cc2c1 | 1.25%
Cc1cccc([C@@H]2[C@@H]3C(=O)N(Cc4ccccc4)C(=O)[C@@H]3[C@]3(C)C(=O)N(c4ccc(Br)cc4)C(=O)N23)c1 | -3.72%
CC(=O)Nc1ccc(OC(=O)COc2ccc(Br)cc2)cc1 | 17.5% (active)
Nc1nc(SCC(=O)Nc2ccc(Cl)cc2C(F)(F)F)n[nH]1 | 0.67%
COc1ccc(CN2CCNC(=O)C2CC(=O)N(C)Cc2ccccn2)cc1OC (configuration not stated) | 2.19%
